Laboratory results published in article PMC12820563, “FoxP3 forms a head-to-head dimer in vivo and stabilizes its multimerization on adjacent microsatellites”.
Over roughly 16,000 sequences, “rpm ratio (pull-down/input)” has its median near 0.5; the highest 2% begin near 5.5. The sample holds the highest values, similar sequences and a random draw of the others, so the mix is not that of the screen.

Biological target: T1, MBP-FoxP3dN (Mus musculus, UniProt Q99JB6 188-423)
T1 sequence: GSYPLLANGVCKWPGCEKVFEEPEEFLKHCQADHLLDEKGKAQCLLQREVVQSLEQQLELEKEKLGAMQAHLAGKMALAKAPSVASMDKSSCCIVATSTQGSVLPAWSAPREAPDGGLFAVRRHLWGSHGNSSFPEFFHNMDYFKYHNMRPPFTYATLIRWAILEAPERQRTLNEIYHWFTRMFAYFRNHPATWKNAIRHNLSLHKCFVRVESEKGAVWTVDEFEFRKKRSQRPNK
Experiment: PD-seq (MBP pull-down with sequencing); 20 mM Tris-HCl pH 7.5, 100 mM NaCl, 1.5 mM MgCl2, 0.4 uM protein, 0.1 uM dsDNA library, 30 min, room temperature, amylose pull-down; high values mean tight binding
Conditions: protein: recombinant; tags: His6-MBP; chain copies: 2; dsDNA, one strand shown
Procedure, shortened: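 Binding is reads-per-million enrichment of pull-down over input, with replicates pooled. It comes from 30 min room-temperature incubation in Tris pH 7.5 buffer with NaCl and MgCl2 of 0.4 µM His6-MBP-tagged, N-terminally truncated mouse FoxP3 or FoxP1 fragment from E. coli with 0.1 µM Klenow-filled degenerate double-stranded DNA library, followed by amylose resin capture, three washes and Illumina sequencing of the released DNA.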

Sequence	binding signal
GATGATTGTTCTCCCAGCTGATGAATTGGCCACGTCGAGTAAACAAATTTTCCTAATCTTTCTGTTCAAGCGCCATCTAC	0.526 RPM ratio (pull-down/input)
GATGATTGTTCTCCCAGCTGATGAATTCGTCGTCTCGAGTAAACAAATTTTCCTAATCTTTCTGTTCAAGCGCCATCTAC	1.31 RPM ratio (pull-down/input)
GATGATTGTTCTCCCAGCTGATGAATTCTCAGCTTCGAGTAAACAAATTTTCCTAATCTTTCTGTTCAAGCGCCATCTAC	0.293 RPM ratio (pull-down/input)
GATGATTGTTCTCCCAGCTGATGAATTGCGGCATTCGAGTAAACAAATTTTCCTAATCTTTCTGTTCAAGCGCCATCTAC	7.34 RPM ratio (pull-down/input)
GATGATTGTTCTCCCAGCTGATGAATTGTGGACCTCGAGTAAACAAATTTTCCTAATCTTTCTGTTCAAGCGCCATCTAC	0.571 RPM ratio (pull-down/input)
GATGATTGTTCTCCCAGCTGATGAATTTATTTATTCGAGTAAACAAATTTTCCTAATCTTTCTGTTCAAGCGCCATCTAC	5.86 RPM ratio (pull-down/input)
GATGATTGTTCTCCCAGCTGATGAATTACACAACTCGAGTAAACAAATTTTCCTAATCTTTCTGTTCAAGCGCCATCTAC	0.854 RPM ratio (pull-down/input)
GATGATTGTTCTCCCAGCTGATGAATTACAGCATTCGAGTAAACAAATTTTCCTAATCTTTCTGTTCAAGCGCCATCTAC	5.18 RPM ratio (pull-down/input)
GATGATTGTTCTCCCAGCTGATGAATTCTTTGTGTCGAGTAAACAAATTTTCCTAATCTTTCTGTTCAAGCGCCATCTAC	0.573 RPM ratio (pull-down/input)
GATGATTGTTCTCCCAGCTGATGAATTGAATCACTCGAGTAAACAAATTTTCCTAATCTTTCTGTTCAAGCGCCATCTAC	0.551 RPM ratio (pull-down/input)
GATGATTGTTCTCCCAGCTGATGAATTATGAATCTCGAGTAAACAAATTTTCCTAATCTTTCTGTTCAAGCGCCATCTAC	2.3 RPM ratio (pull-down/input)
GATGATTGTTCTCCCAGCTGATGAATTCGTTGCATCGAGTAAACAAATTTTCCTAATCTTTCTGTTCAAGCGCCATCTAC	2.22 RPM ratio (pull-down/input)
GATGATTGTTCTCCCAGCTGATGAATTCCCCATGTCGAGTAAACAAATTTTCCTAATCTTTCTGTTCAAGCGCCATCTAC	0.259 RPM ratio (pull-down/input)
GATGATTGTTCTCCCAGCTGATGAATTAGTTATGTCGAGTAAACAAATTTTCCTAATCTTTCTGTTCAAGCGCCATCTAC	3.79 RPM ratio (pull-down/input)
GATGATTGTTCTCCCAGCTGATGAATTCTGTTAGTCGAGTAAACAAATTTTCCTAATCTTTCTGTTCAAGCGCCATCTAC	5.31 RPM ratio (pull-down/input)
GATGATTGTTCTCCCAGCTGATGAATTCTGCATTTCGAGTAAACAAATTTTCCTAATCTTTCTGTTCAAGCGCCATCTAC	6.51 RPM ratio (pull-down/input)
GATGATTGTTCTCCCAGCTGATGAATTGTAGGCGTCGAGTAAACAAATTTTCCTAATCTTTCTGTTCAAGCGCCATCTAC	0.778 RPM ratio (pull-down/input)

Sequence	binding signal
GATGATTGTTCTCCCAGCTGATGAATTTTGTCTCTCGAGTAAACAAATTTTCCTAATCTTTCTGTTCAAGCGCCATCTAC	2.39 RPM ratio (pull-down/input)
GATGATTGTTCTCCCAGCTGATGAATTTTGTTTCTCGAGTAAACAAATTTTCCTAATCTTTCTGTTCAAGCGCCATCTAC	5.54 RPM ratio (pull-down/input)
GATGATTGTTCTCCCAGCTGATGAATTGTGGGGGTCGAGTAAACAAATTTTCCTAATCTTTCTGTTCAAGCGCCATCTAC	0.783 RPM ratio (pull-down/input)
GATGATTGTTCTCCCAGCTGATGAATTTTATTTGTCGAGTAAACAAATTTTCCTAATCTTTCTGTTCAAGCGCCATCTAC	6.21 RPM ratio (pull-down/input)
GATGATTGTTCTCCCAGCTGATGAATTCCTTTGGTCGAGTAAACAAATTTTCCTAATCTTTCTGTTCAAGCGCCATCTAC	0.395 RPM ratio (pull-down/input)
GATGATTGTTCTCCCAGCTGATGAATTCCGACGATCGAGTAAACAAATTTTCCTAATCTTTCTGTTCAAGCGCCATCTAC	0.285 RPM ratio (pull-down/input)
GATGATTGTTCTCCCAGCTGATGAATTAGCCACTTCGAGTAAACAAATTTTCCTAATCTTTCTGTTCAAGCGCCATCTAC	1.09 RPM ratio (pull-down/input)
GATGATTGTTCTCCCAGCTGATGAATTTTGTTGATCGAGTAAACAAATTTTCCTAATCTTTCTGTTCAAGCGCCATCTAC	7.34 RPM ratio (pull-down/input)
GATGATTGTTCTCCCAGCTGATGAATTTTAGCATTCGAGTAAACAAATTTTCCTAATCTTTCTGTTCAAGCGCCATCTAC	5.97 RPM ratio (pull-down/input)
GATGATTGTTCTCCCAGCTGATGAATTTGTTGCCTCGAGTAAACAAATTTTCCTAATCTTTCTGTTCAAGCGCCATCTAC	7.02 RPM ratio (pull-down/input)
GATGATTGTTCTCCCAGCTGATGAATTGTAGCTCTCGAGTAAACAAATTTTCCTAATCTTTCTGTTCAAGCGCCATCTAC	0.791 RPM ratio (pull-down/input)
GATGATTGTTCTCCCAGCTGATGAATTTGGTAACTCGAGTAAACAAATTTTCCTAATCTTTCTGTTCAAGCGCCATCTAC	1.38 RPM ratio (pull-down/input)
GATGATTGTTCTCCCAGCTGATGAATTTGCTTACTCGAGTAAACAAATTTTCCTAATCTTTCTGTTCAAGCGCCATCTAC	6.78 RPM ratio (pull-down/input)
GATGATTGTTCTCCCAGCTGATGAATTATCATCGTCGAGTAAACAAATTTTCCTAATCTTTCTGTTCAAGCGCCATCTAC	0.418 RPM ratio (pull-down/input)
GATGATTGTTCTCCCAGCTGATGAATTGGTTTGCTCGAGTAAACAAATTTTCCTAATCTTTCTGTTCAAGCGCCATCTAC	4.24 RPM ratio (pull-down/input)
GATGATTGTTCTCCCAGCTGATGAATTGATTTGATCGAGTAAACAAATTTTCCTAATCTTTCTGTTCAAGCGCCATCTAC	0.64 RPM ratio (pull-down/input)
